Assay results taken from PubChem BioAssay (NCI).
The panel holds about 83,000 compounds, 20% with a hit somewhere; the sample as a whole holds those more often.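 Each cell line was grown in a 96-well plate and treated with one concentration of compound for 48 hours. Values below 10 were considered active.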 Calls of active or inactive are those of the source.

Legend:
Test in all cases: NCI-60 one-dose screen, 48 h (100 = growth as untreated, 0 = no growth, -100 = all killed)
Settings in all cases: 10 µM unless noted
SR leukemia = system: SR leukemia
RPMI-8226 leukemia = system: RPMI-8226 leukemia
OVCAR-8 ovarian = system: OVCAR-8 ovarian
OVCAR-5 ovarian = system: OVCAR-5 ovarian
OVCAR-4 ovarian = system: OVCAR-4 ovarian
SK-OV-3 ovarian = system: SK-OV-3 ovarian
IGROV1 ovarian = system: IGROV1 ovarian
OVCAR-3 ovarian = system: OVCAR-3 ovarian
HS 578T breast = system: HS 578T breast
NCI/ADR-RES ovarian = system: NCI/ADR-RES ovarian
T-47D breast = system: T-47D breast
BT-549 breast = system: BT-549 breast
MDA-MB-435 melanoma = system: MDA-MB-435 melanoma
SW-620 colon = system: SW-620 colon
MCF7 breast = system: MCF7 breast
HCT-116 colon = system: HCT-116 colon
HCC-2998 colon = system: HCC-2998 colon
KM12 colon = system: KM12 colon

Measured: growth

COC12C=C/C(=C(/C(=O)OCc3ccncn3)C(=O)CCCCCCCCC3(OC)C=C/C(=C(/C(=O)OCc4ccncn4)C(=O)CCCCCCCC1)O3)O2
inactive: OVCAR-8 ovarian 17.2% | OVCAR-4 ovarian 12.2% | SK-OV-3 ovarian 52.8% | HS 578T breast 38% | T-47D breast 25.3% | SW-620 colon 12.9%
active: SR leukemia -15.6% | RPMI-8226 leukemia -22.3% | OVCAR-5 ovarian -2.72% | IGROV1 ovarian -27.1% | OVCAR-3 ovarian -52.4% | NCI/ADR-RES ovarian 7.59% | BT-549 breast -27.1% | MDA-MB-435 melanoma -34.4% | MCF7 breast 5.92% | HCT-116 colon -50.9% | HCC-2998 colon -85.1% | KM12 colon -75.9%

O=C(/C=C/c1cccc(Cl)c1)c1cccc(OCCCOc2cccc(C(=O)/C=C/c3cccc(Cl)c3)c2)c1
active: RPMI-8226 leukemia -8.65%
inactive: SR leukemia 37.1% | OVCAR-8 ovarian 98.2% | OVCAR-5 ovarian 113% | OVCAR-4 ovarian 102% | SK-OV-3 ovarian 107% | IGROV1 ovarian 92.7% | OVCAR-3 ovarian 102% | HS 578T breast 105% | NCI/ADR-RES ovarian 99.6% | T-47D breast 90.4% | BT-549 breast 90.2% | MDA-MB-435 melanoma 102% | SW-620 colon 90.7% | MCF7 breast 20.8% | HCT-116 colon 37% | HCC-2998 colon 109% | KM12 colon 96.8%

NC(Cc1ccc(O)c([N+](=O)[O-])c1)C(=O)O (stereo not drawn)
inactive: SR leukemia 89.1% | RPMI-8226 leukemia 95% | OVCAR-8 ovarian 103% | OVCAR-5 ovarian 107% | OVCAR-4 ovarian 95.2% | SK-OV-3 ovarian 115% | IGROV1 ovarian 85% | OVCAR-3 ovarian 105% | HS 578T breast 98.4% | NCI/ADR-RES ovarian 99% | T-47D breast 103% | BT-549 breast 96.9% | MDA-MB-435 melanoma 112% | SW-620 colon 104% | MCF7 breast 98% | HCT-116 colon 98.5% | HCC-2998 colon 99.6% | KM12 colon 103%

CC(C)=CC(=O)OCC(=O)O[C@@H]1C[C@]2(C(C)C)O[C@@]1(C)[C@@H]1CC[C@@H](C)[C@H]1[C@@H]2OC(=O)/C=C/c1ccccc1
active: HS 578T breast -0.351%
inactive: SR leukemia 69.2% | RPMI-8226 leukemia 56% | OVCAR-8 ovarian 35.9% | OVCAR-5 ovarian 103% | OVCAR-4 ovarian 96.5% | SK-OV-3 ovarian 91.7% | IGROV1 ovarian 108% | OVCAR-3 ovarian 96.5% | NCI/ADR-RES ovarian 30.6% | T-47D breast 65.1% | BT-549 breast 37.7% | MDA-MB-435 melanoma 91.7% | SW-620 colon 87.1% | MCF7 breast 71.5% | HCT-116 colon 72.2% | HCC-2998 colon 90.7% | KM12 colon 89.4%

C[C@@H](CO)[C@@H]1CCC=C2CC[C@]3(C)[C@H](CC[C@@H]4[C@@]5(C)CCCNC(C)(C)[C@@H]5CC[C@]43C)[C@H]21
active: SR leukemia -29.9% | RPMI-8226 leukemia -19.8% | MDA-MB-435 melanoma 7.57% | SW-620 colon -72.1% | MCF7 breast 7.68% | HCT-116 colon -20.3% | HCC-2998 colon -61.5% | KM12 colon 4.99%
inactive: OVCAR-8 ovarian 67.2% | OVCAR-5 ovarian 82.9% | OVCAR-4 ovarian 48.8% | SK-OV-3 ovarian 107% | IGROV1 ovarian 71.3% | OVCAR-3 ovarian 69.8% | HS 578T breast 69.8% | NCI/ADR-RES ovarian 80.9% | T-47D breast 58.9% | BT-549 breast 81.5%

COc1ccc(Cc2cnc(NC(=O)c3cc(C)oc3C)s2)cc1
active: MDA-MB-435 melanoma 0.623%
inactive: SR leukemia 14.1% | RPMI-8226 leukemia 51.9% | OVCAR-8 ovarian 45.3% | OVCAR-5 ovarian 53.6% | OVCAR-4 ovarian 58.5% | SK-OV-3 ovarian 49.1% | IGROV1 ovarian 44.6% | OVCAR-3 ovarian 15% | HS 578T breast 24.5% | NCI/ADR-RES ovarian 20.6% | T-47D breast 31.8% | BT-549 breast 50.7% | SW-620 colon 27.9% | MCF7 breast 21.6% | HCT-116 colon 25.1% | HCC-2998 colon 60.9% | KM12 colon 25.4%

CCN1CCN(C(=O)[C@]23CCC(C)(C)C[C@@H]2C2=CC[C@@H]4[C@@]5(C)CCC(=O)C(C)(C)[C@@H]5CC[C@@]4(C)[C@]2(C)CC3)CC1
active: RPMI-8226 leukemia 9.86%
inactive: SR leukemia 12.2% | OVCAR-8 ovarian 63% | OVCAR-5 ovarian 72.2% | OVCAR-4 ovarian 50.7% | SK-OV-3 ovarian 70.1% | IGROV1 ovarian 65% | OVCAR-3 ovarian 56.4% | HS 578T breast 40.7% | NCI/ADR-RES ovarian 39.7% | T-47D breast 56.4% | BT-549 breast 58.6% | MDA-MB-435 melanoma 33.9% | SW-620 colon 31.8% | MCF7 breast 39.9% | HCT-116 colon 19.1% | HCC-2998 colon 62.8% | KM12 colon 41.2%

c1ccc([P+](c2ccccc2)(c2ccccc2)c2ccc3c4ccc([P+](c5ccccc5)(c5ccccc5)c5ccccc5)c5cccc(c6cccc2c63)c54)cc1
active: RPMI-8226 leukemia -8.35% | SK-OV-3 ovarian -7.17% | IGROV1 ovarian 6.28% | BT-549 breast -1.26% | MDA-MB-435 melanoma 3.29% | HCT-116 colon 8.67% | KM12 colon -9.19%
inactive: SR leukemia 14.7% | OVCAR-8 ovarian 14.2% | OVCAR-5 ovarian 24.3% | OVCAR-4 ovarian 23.6% | OVCAR-3 ovarian 19.3% | HS 578T breast 15.8% | NCI/ADR-RES ovarian 72% | T-47D breast 23.6% | SW-620 colon 10% | MCF7 breast 16.1% | HCC-2998 colon 17.9%

Cc1ccc2c(n1)C(=O)C(Br)=C(C1CCCC1)C2=O
inactive: SR leukemia 31.1% | RPMI-8226 leukemia 55.9% | OVCAR-8 ovarian 96% | OVCAR-5 ovarian 106% | OVCAR-4 ovarian 112% | SK-OV-3 ovarian 88.7% | IGROV1 ovarian 96% | OVCAR-3 ovarian 82.9% | HS 578T breast 93.1% | NCI/ADR-RES ovarian 97.1% | T-47D breast 90% | BT-549 breast 95.5% | MDA-MB-435 melanoma 108% | SW-620 colon 85.8% | MCF7 breast 89.8% | HCT-116 colon 73.7% | HCC-2998 colon 115% | KM12 colon 99.6%

O=C(Nc1ccc(Oc2cccc(Cl)c2)c(Cl)c1)c1cnccn1
inactive: SR leukemia 26.3% | RPMI-8226 leukemia 18.1% | OVCAR-8 ovarian 28% | OVCAR-5 ovarian 60.4% | OVCAR-4 ovarian 38.9% | SK-OV-3 ovarian 83.3% | IGROV1 ovarian 27% | HS 578T breast 18.7% | NCI/ADR-RES ovarian 14.8% | T-47D breast 40.7% | BT-549 breast 57.4% | SW-620 colon 22.7% | MCF7 breast 20.3% | HCT-116 colon 20.9% | HCC-2998 colon 50.8% | KM12 colon 20.7%
active: OVCAR-3 ovarian -7.23% | MDA-MB-435 melanoma -39.7%

O=C(O)c1cn(C2CC2)c2cc(N3CCN(Cc4ccc5ccccc5c4O)CC3)c(F)cc2c1=O
active: SR leukemia 6.63% | OVCAR-3 ovarian -26.2% | HS 578T breast -1.88% | BT-549 breast -59.1%
inactive: RPMI-8226 leukemia 73.5% | OVCAR-8 ovarian 14.4% | OVCAR-5 ovarian 51% | OVCAR-4 ovarian 32.5% | SK-OV-3 ovarian 49.7% | IGROV1 ovarian 33.3% | NCI/ADR-RES ovarian 48% | T-47D breast 30.9% | MDA-MB-435 melanoma 33.6% | SW-620 colon 36.1% | MCF7 breast 17% | HCT-116 colon 14.5% | HCC-2998 colon 41.9% | KM12 colon 42.4%

CCN(CC)c1ccc(\C=N/N=C(N)/C(N)=N\N=C/c2ccc(N(CC)CC)cc2)cc1
inactive: SR leukemia 87.6% | RPMI-8226 leukemia 99% | OVCAR-8 ovarian 99% | OVCAR-5 ovarian 126% | OVCAR-4 ovarian 110% | SK-OV-3 ovarian 102% | IGROV1 ovarian 105% | OVCAR-3 ovarian 115% | HS 578T breast 103% | NCI/ADR-RES ovarian 101% | T-47D breast 104% | BT-549 breast 104% | MDA-MB-435 melanoma 101% | SW-620 colon 104% | MCF7 breast 106% | HCT-116 colon 105% | HCC-2998 colon 114% | KM12 colon 106%

Cc1cccc(/C=C2\CN(C(=O)OC(C)(C)C)C/C(=C\c3cccc(C)c3)C2=O)c1
inactive: OVCAR-8 ovarian 85.4% | OVCAR-5 ovarian 109% | OVCAR-4 ovarian 89.2% | SK-OV-3 ovarian 93.3% | IGROV1 ovarian 90.4% | OVCAR-3 ovarian 97.5% | HS 578T breast 96.7% | NCI/ADR-RES ovarian 88% | T-47D breast 87.8% | BT-549 breast 105% | MDA-MB-435 melanoma 93.1% | MCF7 breast 23.2% | HCT-116 colon 11.2% | HCC-2998 colon 103% | KM12 colon 74.1%
active: SR leukemia 6.54% | RPMI-8226 leukemia -7.31% | SW-620 colon 7.71%

CC1CCN(CCOc2ccc(CNc3ccc4nc(CCC5CCCCC5)[nH]c4c3)cc2)CC1
inactive: SR leukemia 14.4% | OVCAR-8 ovarian 43.1% | OVCAR-5 ovarian 59.9% | OVCAR-4 ovarian 50.4% | SK-OV-3 ovarian 80.4% | IGROV1 ovarian 43.1% | OVCAR-3 ovarian 66.3% | HS 578T breast 27.5% | NCI/ADR-RES ovarian 51% | BT-549 breast 68.4% | SW-620 colon 13.9% | HCT-116 colon 13.7% | KM12 colon 44%
active: RPMI-8226 leukemia -15.7% | T-47D breast -32.8% | MDA-MB-435 melanoma -43.4% | MCF7 breast 5.38% | HCC-2998 colon -50.5%

O=C(CSc1nc2sc3c(c2c(=O)n1-c1ccccc1)CCCCC3)N/N=C/c1cccc([N+](=O)[O-])c1
inactive: SR leukemia 38.3% | RPMI-8226 leukemia 73.4% | OVCAR-8 ovarian 16.3% | OVCAR-5 ovarian 78% | SK-OV-3 ovarian 80.4% | IGROV1 ovarian 71.1% | OVCAR-3 ovarian 10.9% | NCI/ADR-RES ovarian 44% | T-47D breast 64.1% | BT-549 breast 38.1% | MDA-MB-435 melanoma 72.9% | SW-620 colon 52.4% | MCF7 breast 45.9% | HCC-2998 colon 98% | KM12 colon 47.6%
active: OVCAR-4 ovarian -6.2% | HS 578T breast -1.34% | HCT-116 colon 4.84%

Nc1ncnc2c1C(c1ccccc1)c1ccc3ccccc3c1O2 (stereo not drawn)
inactive: SR leukemia 55.1% | RPMI-8226 leukemia 80.8% | OVCAR-8 ovarian 79.6% | OVCAR-5 ovarian 99% | OVCAR-4 ovarian 86.5% | SK-OV-3 ovarian 64.7% | IGROV1 ovarian 77.8% | OVCAR-3 ovarian 93.9% | HS 578T breast 93.7% | NCI/ADR-RES ovarian 80.9% | T-47D breast 55.7% | BT-549 breast 73.3% | MDA-MB-435 melanoma 79.3% | SW-620 colon 94.9% | MCF7 breast 67.4% | HCT-116 colon 85.3% | HCC-2998 colon 102% | KM12 colon 88.3%
